Consider 68 compounds from PubChem BioAssay AID504843 (Broad Institute, 2011).

About 360 (30%) of roughly 1,200 compounds were called active. The rule behind the calls is not given here. Only a sample is shown. Entries with a potency or affinity are not part of this list.

This experiment in a line: bacterial growth inhibition, dose response, counter-screen, BacTiter-Glo luminescence, cherry-picked samples (AID 504843).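 Note: growth measured after 8 h incubation at 30 °C.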 Conditions: BacTiter-Glo ATP luminescence; series mostly up to 15 µM. (The purpose of a counterscreen is to sort out artefacts and off-target activity.)
In the case of `CCO[C@@H]1OC(C(=O)O)=C[C@H](C)[C@H]1CCCO`, the compound was called inactive. With `O=C(O)C1(C(=O)O)CCC1`, the compound was classed as inactive. For `Cc1occc1C(=O)NCc1cccc(CNC(=O)c2ccoc2C)c1` the value was “inactive”; for `O=C(Cn1cc(C(F)(F)F)ccc1=O)OCC(=O)c1ccc[nH]1`, “inactive”; for `COc1ccc(-c2[nH]nc3c2C(c2ccoc2)C(C#N)=C(N)O3)cc1` (stereo not drawn), “inactive”.

With `COc1ccccc1N1CCN(C(=O)c2cc3c(=O)n4ccccc4nc3s2)CC1`, the compound was classed as inactive. The result for `N#Cc1ccccc1S(=O)(=O)N1CCN(CC(=O)Nc2ccnn2C2CCCC2)CC1` reads “inactive”; that for `COc1ccccc1-c1ccc(=O)n(CC(=O)Nc2ccc(C(=O)N3CCCC3)cc2)n1`, “inactive”. For `COc1ccccc1C(=O)Nc1ccnn1C1CCN(Cc2cnn(C)c2)CC1` the value was “inactive”; for `C=CCOc1ccccc1CN1CCC(n2nccc2NC(=O)C2CC2)CC1`, “inactive”; for `C[C@H]1CN([C@@H](C)CO)C(=O)c2cccc(NS(=O)(=O)c3ccc(F)cc3)c2O[C@H]1CN(C)Cc1ccc(Cl)c(Cl)c1`, “inactive”. For `CNC(=O)CN(c1ccc(C(C)C)cc1)S(C)(=O)=O` the value was “inactive”; for `CC1CCN(C(=O)C2(NC(=O)Nc3cccc(F)c3)CCCCC2)CC1`, “inactive”; for `CCOc1ccc(NC(=O)c2cccc(OC(=S)N3CCC(C)CC3)c2)cc1`, “inactive”. With `Cc1nc2ccc(C(=O)Nc3ccc4nc[nH]c4c3)cc2[nH]1`, the outcome was inactive. The result for `O=C(N[C@@H](Cc1ccccc1)C(=O)NC1CC1)c1ccc(Cl)cc1` reads “inactive”; that for `CN1C(=O)N(C)C2(c3ccccc3)NC(=O)NC12c1ccccc1` (stereo not drawn), “inactive”; that for `O=C(CC1SCCNC1=O)Nc1cccc(Cl)c1` (stereo not drawn), “inactive”. For `COC(=O)CN1C(=O)N/C(=C/c2ccccc2OC)C1=O` the value was “inactive”. For `Nc1nnc(-c2ccc(F)cc2)s1` the value was “inactive”; for `CC(C)c1nnc(NC(=O)CCS(=O)(=O)Cc2ccccc2)s1`, “inactive”; for `O=C(CSc1nnc(-c2ccncc2)s1)Nc1ccc(Cl)c(C(=O)O)c1`, “inactive”. With `O=C(COc1ccc2c3c(c(=O)oc2c1)CCCC3)NCc1ccncc1`, the compound was called inactive. Take `O=C(O)CCC(=O)Nc1sc2c(c1C(=O)Nc1cccc3ccccc13)CCCCC2`: the compound was called inactive.

Consider `Cc1onc(C(=O)NCc2ccc(F)cc2)c1[N+](=O)[O-]`, for which the result was inactive. The result for `O=C(NCc1ccc(Cl)cc1)c1cccc(NC2=NC3CS(=O)(=O)CC3S2)c1` (stereo not drawn) reads “inactive”. The result for `O=C(COc1ccc2c3c(c(=O)oc2c1)CCCC3)NCC(O)c1ccccc1` (stereo not drawn) reads “inactive”; that for `COc1ccc2c3c(c(=O)oc2c1OCC(N)=O)CCCC3`, “inactive”; that for `Cc1ccc2c(CC(=O)Nc3ccc(N4CCN(C)CC4)cc3C)coc2c1`, “inactive”. The result for `CCOCCCNC(=S)NCCNc1nc2ccc(C)cc2cc1C#N` reads “inactive”; that for `COc1cc(C(=O)NC(c2ccccc2)c2ccccc2)cc(OC)c1C`, “inactive”. In the case of `O=C(Cn1c(=O)n(-c2ccc(F)cc2)c(=O)c2sccc21)NC1CCCCC1`, the compound was classed as inactive. For `O=C(NNc1ncnc2c1cnn2-c1ccccc1)c1cccs1` the value was “inactive”; for `CC(C)S(=O)(=O)C1=NSC2=NC(=O)/C(=C\c3ccc(-c4cccc(C(=O)O)c4)o3)C(=N)N21`, “inactive”. For `CCc1nc2cc3sc(CC)nc3cc2s1` the value was “inactive”. The result for `O=C(CCNc1n[nH]c(=O)[nH]c1=O)N1CCCCC1` reads “inactive”.

In the case of `C(=N\n1cncn1)/c1ccc(N2CCOCC2)cc1`, the compound was called inactive. For `Cc1cnc(C(=O)OCC(=O)c2ccc(-c3ccccc3)cc2)cn1` the value was “inactive”. For `O=C(OCC(=O)N1CCCC1=O)c1cccc(S(=O)(=O)N2CCOCC2)c1` the value was “inactive”; for `CN(C(=O)COC(=O)c1cccc(S(=O)(=O)N2CCOCC2)c1)C1CCS(=O)(=O)C1` (stereo not drawn), “inactive”. In the case of `Cc1ccc(C(=O)N/C(=C\c2cn(S(=O)(=O)N(C)C)c3ccccc23)C(=O)NCCCN2CCOCC2)cc1`, the compound was classed as inactive.

Consider `COc1ccc(S(=O)(=O)N2CCN(CC(=O)Nc3c(C)n[nH]c3C)CC2)cc1OC`, for which the compound was classed as inactive. The result for `COc1ccc(C)cc1S(=O)(=O)N(CC(=O)NC1CCCC1)c1ccc(F)cc1` reads “inactive”; that for `COc1cc(CNCc2ccccn2)ccc1OCc1c(Cl)cccc1Cl`, “inactive”. For `Cc1nn(-c2ccccc2)c(Cl)c1/C=N/NC(=O)c1ccccc1NS(=O)(=O)c1cccs1` the value was “inactive”; for `CCOC(=O)c1c(NC(=O)C2C3C=CC(C3)C2C(=O)O)sc2c1CCC(C)C2` (stereo not drawn), “inactive”; for `COc1ccc(S(=O)(=O)N2CCC(C(=O)N3CCN(C)CC3)CC2)cc1Cl`, “inactive”. For `COc1ccc(OC)c(S(=O)(=O)N2CCC(C(=O)NC3CC3)CC2)c1` the value was “inactive”; for `COc1cccc(C(=O)N(CN2CCCC2=O)c2cccc(Cl)c2)c1OC`, “inactive”. Consider `NS(=O)(=O)c1cc(C(=O)O)c(NCc2ccco2)cc1Cl`, for which the compound was called inactive. For `COc1ccc(S(=O)(=O)NCCSCc2ccco2)cc1Cl` the value was “inactive”.

Turning to `CS(=O)(=O)c1ccc([C@@H](O)[C@@H](CF)NC(=O)C(Cl)Cl)cc1`, the result was inactive. For `CCC[C@@H]1C[C@@H](C(=O)N[C@H]([C@@H](C)O)[C@H]2O[C@H](SC)[C@H](O)[C@@H](O)C2O)N(C)C1` (stereo partly drawn) the value was “inactive”; for `O=C(O)CCc1ccc(-c2cccs2)o1`, “inactive”; for `c1ccc(CC2=NCCN2)cc1`, “inactive”. For `Cc1ccc2[nH]c(=O)c(CNS(=O)(=O)c3ccccc3)c(-c3ccccc3)c2c1` the value was “inactive”; for `Cc1ccccc1Nc1nnc(C)c(=O)[nH]1`, “inactive”.

Consider `Cc1cccc(-c2onc3ccc(C4(C)OCCO4)cc23)c1`, for which the compound was classed as inactive. The result for `COc1ccc(/C=N/NC(=O)COc2cc(C)cc(C)c2)cc1COC(C)=O` reads “inactive”; that for `CCn1c(SCC(=O)NC2CCCCC2)nnc1-c1cccnc1`, “inactive”.

Consider `Cc1ccc(NC(=O)CSc2nccn2C)cc1F`, for which the call was inactive. For `Cc1ccc(N2CC(C(=O)Nc3cc(C(F)(F)F)ccc3N3CCCC3)CC2=O)cc1` (stereo not drawn) the value was “inactive”.

For `CCOCCCNC(=O)C(c1ccc(C)cc1)N(Cc1cccs1)C(=O)c1ccccc1O` (stereo not drawn), the outcome was inactive. The result for `COc1ccc(OC)c(C(=O)CSc2nnc(-c3cccs3)o2)c1` reads “inactive”; that for `O=C(Nc1ccc(C(=O)O)cc1)/C(=C\C=C\c1ccccc1)NC(=O)c1ccccc1Br`, “inactive”; that for `Cc1noc(NS(=O)(=O)c2ccc(NC(=O)c3ccoc3C)cc2)c1C`, “inactive”. For `O=C(O)c1ccn(COc2ccc(Br)cc2)n1` the value was “inactive”; for `Cc1ccc(NC(=O)c2cc(N3C(=O)C4CC=CCC4C3=O)ccc2N2CCOCC2)cc1Cl` (stereo not drawn), “inactive”.
